Screening data deposited in PubChem by National Center for Advancing Translational Sciences (NCATS).
Pol iota inh = DNA polymerase iota (human) inhibition. Q9UNA4. Pol iota fluorescent replication assay, 10 min. Potency, µM (top dose mostly 115 µM), without a hit: at the top dose activity, negative = inhibition, usual class: inhibitors. 390,000 tested, 1% active. AID 588590; note: potency is the fitted concentration of half-maximal effect
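Fluorescent replication assay read twice, at 0 min and 10 min after adding 50 nM (final) substrate. Enzyme (10 nM) and compounds were first incubated 15 min at room temperature; enzyme-free buffer wells were negative controls.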
FEN1 inhibitor = inhibitors of human flap endonuclease 1; Recombinant FEN1 flap cleavage, fluorescence, 15 min; AID 588795; 390,000 tested, 0.35% active; P39748; Potency, µM (top dose mostly 114 µM), for inactives: top-dose activity change, negative = inhibition, actives largely listed as inhibitors; note: potency is the fitted concentration of half-maximal effect; % is set by controls: 0 for no effect and ±100 for the full control effect; nearly all actives have a fitted effect of over 65% in size
Target sequence (P39748 whole entry, looked up): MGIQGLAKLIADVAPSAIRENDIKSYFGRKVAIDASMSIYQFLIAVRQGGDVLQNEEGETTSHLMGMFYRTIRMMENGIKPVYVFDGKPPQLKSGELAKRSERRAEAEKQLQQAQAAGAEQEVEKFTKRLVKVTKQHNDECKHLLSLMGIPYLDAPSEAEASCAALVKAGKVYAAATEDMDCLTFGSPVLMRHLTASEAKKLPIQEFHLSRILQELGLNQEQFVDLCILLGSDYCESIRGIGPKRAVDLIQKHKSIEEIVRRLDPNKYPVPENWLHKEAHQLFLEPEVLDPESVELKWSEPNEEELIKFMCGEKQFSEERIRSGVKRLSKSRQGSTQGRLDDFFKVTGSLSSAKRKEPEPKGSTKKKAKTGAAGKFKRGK
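In this screen, 50 nM flap DNA substrate was added to 10 nM FEN1 pretreated with compound for 15 min at room temperature; cleavage was followed with reads at 0 and 15 min, and Hill fitting gave concentration–response parameters.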
Pol eta inh = inhibitors of human DNA polymerase eta | Q9Y253 | recombinant Pol eta, fluorescent DNA replication assay | Potency, µM (doses to about 114 µM), for the others: top-dose activity change, negative = inhibition, hits mostly inhibitors | 390,000 tested, 1.2% active | AID 588591; note: potency is the fitted concentration of half-maximal effect; % is set by controls: 0 for no effect and ±100 for the full control effect
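Pol eta (10 nM) was preincubated with compounds for 15 min at room temperature, after which fluorescent replication substrate (50 nM final) was added to start the reaction. Fluorescence was read kinetically at 0 and 10 min.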
POLB inh = blocks human DNA polymerase beta activity; AID 485314; Potency, µM (doses to about 114 µM), inactives show at the top dose activity change, negative = inhibition, usual class: inhibitors; 340,000 tested, 1.3% active; Pol beta primer extension/strand displacement, fluorescence kinetic; P06746; note: potency is the fitted concentration of half-maximal effect; % is set by controls: 0 for no effect and ±100 for the full control effect
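Values derive from four-parameter Hill fits of normalized kinetic data: reads at 0 and 10 min following addition of 50 nM substrate to 10 nM Pol beta preincubated 15 min with compound.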
Pol kappa inh = inhibitors of human DNA polymerase kappa; purified Pol kappa, fluorescent DNA synthesis assay, 10 min; Q9UBT6; 400,000 tested, 0.53% active; Potency, µM (highest dose often 107 µM), for the others: at the top dose activity, negative = inhibition, hits mostly inhibitors; note: potency is the fitted concentration of half-maximal effect; % is set by controls: 0 for no effect and ±100 for the full control effect
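Fluorescent qHTS in 1536-well format: enzyme (10 nM) and compound sat 15 min at room temperature before 50 nM substrate (final) was added. Signal taken at 0 and 10 min; no-enzyme buffer wells were negative controls.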
PI5P4K alpha inh = blocks human PI5P4K alpha kinase activity; max response, %; 330,000 tested, 1.2% active; PI5P4Kalpha enzyme, ADP-Glo luminescence, 60 min; active compounds read low; AID 652105; active = max response of -50% or lower; inconclusive = between -30% and -50%; inactive = -30% or higher; note: value at the top dose of about 77 µM; % is set by controls: 0 for no effect and ±100 for the full control effect
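ADP-Glo luminescence end-point after a 60 min room-temperature kinase reaction. PI5P4Kalpha and substrate in HEPES pH 7.4 buffer with EGTA, 0.1% CHAPS and 5% DMSO; ATP at 5 microM final.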
* marks the source's active call; other numbers are inactive results; u = inconclusive; x = not tested or not shown; ! = a repeat was not active; [ ] = dose if it differs, or a comment. This is a sample that favours compounds with a hit; in the whole collection about 2.8% have one here. Unless noted, calls come from the whole dose curve; as a rule, active = well fitted curve in the direction sought with a large enough effect; inconclusive = small, poorly fitted or top-dose-only effect, or another doubt; inactive = no such curve, though single readings can be large; an effect the other way counts as inactive or inconclusive.

SMILES | Pol iota inh | FEN1 inhibitor | Pol eta inh | POLB inh | Pol kappa inh | PI5P4K alpha inh
O=C(NCC1CCCO1)c1ccc(Cn2c(=S)[nH]c3ccccc3c2=O)cc1 (centres undefined) | 110% | -3% | 7% | -2% | -20% | 2
C#CC(=O)CC1(CN(Cc2ccccc2)C(=O)OC(C)(C)C)CCCCC1 | 26% | -9% | -12% | x | 2% | u
CCCCCCCCSc1nnc2[nH]c(=O)cc(N)n12 | 6% | 21% | -17% | -25% | 3% | -50*
CC(C)Sc1nc2sccc2c(=O)n1-c1ccccc1 | u | 7% | -8% | -6% | -10% | -19
COc1cccc(-c2ncc3ccccc3c2COC(=O)c2ccc(F)cc2)c1 | -10% | -20% | -18% | x | -8% | 16
CCSC1=C(C#N)C2(CCCC2)C(C#N)=C(N)N1 | -1% | -3% | -15% | 16% | -12% | -57*
CC(C(=O)NC1C(=O)N2C(C(=O)O)=C(CSc3nnnn3C)CSC12)n1cc(Cl)cn1 (centres undefined) | u | -6% | 35µM* | u | -17% | -2
Cc1ccc(C)c(N2C(=N)S/C(=C\c3ccc(-c4ccccc4C(=O)O)o3)C2=O)c1 | 14µM* | -14% | 22µM* | u | u | -52*
Cc1cccc(N=C2NC(=O)/C(=C/c3cccn3C)S2)c1C | u | 5% | -24% | 2% | -18% | -72*
COc1cccc(=O)c2c(C)n(C)c(C)c12 | 40µM* | -2% | u | 25µM* | u | -14
O=C(Nc1cccc(Cl)c1)c1ccc(=O)[nH]n1 | 18µM* | -16% | -30% | 4% | -5% | 4
CSCC[C@@H](CO)NC(=O)[C@H]1O[C@@H](n2ccc(=O)[nH]c2=O)[C@H](O)[C@@H]1O | x | x | x | x | x | 3
Cc1ccccc1NC1=C/C(=N\S(=O)(=O)c2cccs2)c2ccccc2C1=O | 3.2µM* | -3% | 11µM* | 26% | -21% | -14
Nc1nccnc1C(=O)OCC(=O)NCCc1ccc(S(N)(=O)=O)cc1 | 22µM* | -3% | u | x | -21% | -19
CCCOC(=O)c1cc(-c2ccc(C=O)o2)ccc1Cl | -10% | -19% | -11% | 23% | -3% | -12
COc1ccc(C2=C(C)C(N3CCC(C(=O)NCc4ccco4)CC3)=NS2(=O)=O)cc1 | 11% | 20% | x | -1% | -22% | x
COC(=O)C1=CN(c2cccc(OCc3ccccc3)c2)C(N)=C(C#N)C1c1cccc(F)c1 (centres undefined) | x | x | x | x | x | -2
CCc1ccc(OCc2nc(-c3ccc(-n4cccc4)cc3)no2)cc1 | -5% | -2% | x | 22% | 7% | x
Cc1ccc(C)n1-c1nnc(N2CCCC(C(=O)NCc3ccc(F)cc3)C2)s1 (centres undefined) | 16% | -4% | -10% | -13% | -6% | x
COc1ccc2cc(/C=C3\SC(=S)NC3=O)c(N3CCOCC3)nc2c1 | -6% | u | 20µM* | u | -25% | -62*
CC(=O)Nc1cccc(-c2ccnc3c2CC(C(=O)Nc2ccc(Cl)cc2)O3)c1 (centres undefined) | x | x | x | x | x | 2
CCCCC/C=C/C=C1/C(=O)C=C[C@@H]1C/C=C\CCCC(=O)O | x | x | x | x | 3.2µM*! | x
O=C(CSC1=Nc2ccccc2C2=NC(Cc3ccccc3)C(=O)N12)Nc1ccccc1C(F)(F)F (centres undefined) | 5% | -4% | -16% | -20% | 1%[60.1 µM] | x
COc1ccccc1CNC(=O)c1ccc(CN2CC(=O)N3CCCCC3C2=O)cc1 (centres undefined) | -18% | -3% | 3% | -3% | -1% | x
Cc1cc2nc(-c3cccnc3SCC(=O)NCc3ccco3)[nH]c2cc1C | 7% | -18% | -19% | 50µM* | -3% | x
SMILES | Pol iota inh | FEN1 inhibitor | Pol eta inh | POLB inh | Pol kappa inh | PI5P4K alpha inh
CC(C)C1Nc2ccc(S(N)(=O)=O)cc2C2C=CCC21 (centres undefined) | u | -13% | 10% | -5% | -11% | u
O=c1[nH]n2c(=O)c3c([nH]c2c1N=Nc1cccc(Cl)c1)CCC3 | 20µM* | u | 20µM* | 8.9µM* | 89µM* | -58*
CCn1c(C(=O)Nc2ccc(C)cc2C)cc2sc(Cl)cc21 | -6% | -18% | -20% | 0% | 7% | x
Fc1ccc(N=c2ssnc2Cl)c(F)c1 | u | u | -17% | -4% | -4% | -62*
COc1cccc(CN2C(=O)c3ccccc3Sc3ccc(C(=O)OCc4ccco4)cc32)c1 | 31% | -6% | -19% | 3% | -17%[60.1 µM] | x
N#CC1=C(N)N2C(=C(C#N)C1c1cccc(Br)c1)Nc1ccccc12 (centres undefined) | 55% | 6% | -3% | 25% | -2% | -8
COc1ccc(C(=O)N2CCC(C)(C(=O)NS(=O)(=O)C3CC3)C2)cc1F (centres undefined) | x | x | x | x | x | -7
O=C(COc1ccc2ccccc2c1)NNC(=O)c1ccc([N+](=O)[O-])cc1 | u | 6% | 79µM* | 8.9µM* | -20% | -9
Cc1ncc([N+](=O)[O-])n1CC(=O)N/N=C/c1ccccc1F | -11% | -12% | 5% | -20% | -9% | -4
NC(=S)N/N=C/c1ccc(-c2ccc([N+](=O)[O-])cc2)o1 | -9% | 0% | 16% | 12% | 0% | -56*
CC1CCN(S(=O)(=O)c2ccc(NC(=O)c3ccccc3F)cc2)CC1 | 54% | -16% | -12% | 6% | -8% | -7
O=C1c2c(O)cc(O)cc2O[C@@]12c1c(cc(O)c3c1O[C@H](c1ccc(O)cc1)[C@@H](O)C3)O[C@@H]2c1ccc(O)cc1 | u | 50µM* | -19% | -11% | u | -22
CCS(=O)(=O)c1cccc(C(=O)Nc2ccc(-c3nc4ccccc4s3)c(O)c2)c1 | u | -14% | u | 20µM* | -5%[60.1 µM] | x
CCC(=O)Nc1ccccc1-c1nc2ccccc2n(CC(=O)c2ccc(C)c(C)c2)c1=O | 21% | -13% | -2% | 2% | -16% | x
COc1cc(NC(=O)C(CC(C)C)NS(=O)(=O)c2ccc3c(c2)oc(=O)n3C)c(C(=O)O)cc1OC (centres undefined) | 0% | 11% | -14% | -1% | -4% | x
COc1ccc(N2CCN(C(=O)c3cc4c(-c5ccccc5F)nn(C)c4s3)CC2)cc1 | 6% | -25% | -16% | 14% | -3% | x
CC(=O)c1cccc(NC(=O)Cc2cccs2)c1 | -18% | 13% | u | 32µM* | u | x
Nc1nc(N)c2cc([N+](=O)[O-])ccc2n1 | 92% | u | -13% | x | -16% | -22
